Screening data (PubChem)
Only some compounds are listed: those with a hit (about 7.6% of all), similar ones and a draw of the others.
Cy5 interf NS3h = Cy5 fluorescence quenchers or enhancers, artefact control for HCV NS3 helicase inhibitor project, biochemical, ChemBridge library, Cy5 readout; actives 6% (n = 16,000); Cy5-dT15 DNA with NS3h, fluorescence interference; actives lie on both sides; signal over control mean, under 1 quenches; fluorescence interference ratio at 100 µM;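 active = compound fluorescence over control fluorescence at most 0.8, a quencher, or at least a set upper limit, an enhancer; inactive = ratio between 0.8 and the set upper limit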
HCV NS3h FP = HCV NS3 helicase inhibitors, primary screen, biochemical, fluorescence polarization, ChemBridge library | actives 1.6% (n = 16,000) | Hepatitis C virus NS3 helicase | inhibition, % at 100 µM | NS3h Cy5-dT15 DNA binding;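 active = inhibition above the average over every tested compound plus 3 SD, cut at about 40% in these data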
Hits are given with their value.

Screening COC(=O)c1cccc(-c2ccc(/C=C3/C(=O)NN(c4cccc(Cl)c4)C3=O)o2)c1 returned Cy5 interf NS3h 0.77 and HCV NS3h FP inactive.
`COC(=O)c1c(C)oc2cc(Br)c(OS(C)(=O)=O)cc12` gave Cy5 interf NS3h inactive and HCV NS3h FP inactive.
Screening CC1=NN(C(=O)OC(C)(C)C)C(O)(c2ccc(C)cc2)C1 (stereo unspecified) returned Cy5 interf NS3h inactive and HCV NS3h FP inactive.
COC(=O)c1ccccc1NC(=O)c1cc2nc(-c3ccccc3)cc(C)n2n1 was read as Cy5 interf NS3h 0.73 and HCV NS3h FP inactive.
For Cc1ccc(S(=O)(=O)NCCNC(=O)Nc2cccnc2)cc1 the results were Cy5 interf NS3h inactive and HCV NS3h FP inactive.
`Cc1ccc(NC(=O)COc2ccc3ccccc3c2)cc1` gave Cy5 interf NS3h 1.35 and HCV NS3h FP inactive.
For O=C(/C=C\c1ccccc1)Nc1ccc2c3c(cccc13)CC2 the results were Cy5 interf NS3h 0.732 and HCV NS3h FP inactive.
For Clc1ccc(/C=N\n2cnnc2)cc1 the results were Cy5 interf NS3h inactive and HCV NS3h FP inactive.
For COC(=O)c1cc(NC(=O)COc2cc(C)c(Cl)c(C)c2)cc(C(=O)OC)c1 the results were Cy5 interf NS3h inactive and HCV NS3h FP inactive.
`CN(C)c1ccc(NC(=O)c2ccccc2Cl)cc1` gave Cy5 interf NS3h inactive and HCV NS3h FP inactive.
`Cc1cc(OCC(=O)Nc2ccc(F)c([N+](=O)[O-])c2)ccc1Cl` gave Cy5 interf NS3h 1.2 and HCV NS3h FP inactive.
`O=C1NN=C2C3CCC4CC12CC1(C3)C(=O)NN=C41` gave Cy5 interf NS3h 0.74 and HCV NS3h FP inactive.
`CCc1cc(C)cc(OCCn2cc(C=C3C(=O)NC(=S)NC3=O)c3ccccc32)c1` gave Cy5 interf NS3h inactive and HCV NS3h FP inactive.
Screening CN(C1=NC(=O)/C(=C\c2ccc(Cl)cc2)S1)c1ccc(O)cc1 returned Cy5 interf NS3h inactive and HCV NS3h FP inactive.
`O=C1/C(=C/c2ccc(I)o2)SC(=S)N1c1ccccc1` gave Cy5 interf NS3h 0.69 and HCV NS3h FP inactive.
For O=C(CSc1nc2ccccc2o1)c1ccc(-c2ccccc2)cc1 the results were Cy5 interf NS3h 0.628 and HCV NS3h FP inactive.
CC(O)c1cccc(NC(=O)c2cnn3c2NC(c2ccco2)CC3C(F)(F)F)c1 (stereo unspecified) was read as Cy5 interf NS3h 0.49 and HCV NS3h FP inactive.
`O=C(CCCN1C(=O)/C(=C\c2cccs2)SC1=S)Nc1ccccc1O` gave Cy5 interf NS3h inactive and HCV NS3h FP inactive.
Screening COc1ccc(C(O)=C2C(=O)C(=O)N(CCc3ccccc3)C2c2ccc(OC)cc2)cc1 (stereo unspecified) returned Cy5 interf NS3h inactive and HCV NS3h FP inactive.
Screening NC(=O)COc1ccc(/C=c2/sc3n(c2=O)CCCN=3)cc1 returned Cy5 interf NS3h 1.2 and HCV NS3h FP inactive.
O=C(COc1ccc(Cl)cc1)N1CCN(c2ccccn2)CC1 was read as Cy5 interf NS3h inactive and HCV NS3h FP inactive.
`COc1ccc(N2C(=O)/C(=C\c3ccsc3)SC2=S)cc1` gave Cy5 interf NS3h inactive and HCV NS3h FP inactive.
Screening COC(=O)C1=C(C)NC(=S)NC1c1ccc(SC)cc1 (stereo unspecified) returned Cy5 interf NS3h inactive and HCV NS3h FP inactive.
Screening O=C(CSc1ccccn1)Nc1ccccc1-c1ccccc1 returned Cy5 interf NS3h inactive and HCV NS3h FP inactive.
For Cc1cccc(NC(=O)CN(c2ccc(C(C)C)cc2)S(=O)(=O)c2ccccc2)c1 the results were Cy5 interf NS3h inactive and HCV NS3h FP inactive.
`C=CCNC(=O)CN(c1cccc(Cl)c1)S(=O)(=O)c1ccccc1` gave Cy5 interf NS3h inactive and HCV NS3h FP inactive.
For c1ccc(CCNc2ccnc3cc4ccccc4cc23)cc1 the results were Cy5 interf NS3h inactive and HCV NS3h FP inactive.
Screening O=C(CCCC(=O)OCC(F)(F)C(F)F)Nc1ccc(F)cc1F returned Cy5 interf NS3h inactive and HCV NS3h FP inactive.
`COC(=O)c1ccccc1NC(=O)c1ccccc1NC(=O)c1ccc(OC)cc1` gave Cy5 interf NS3h inactive and HCV NS3h FP inactive.
COc1ccc(CNC(=O)c2cnn3c2NC(c2ccco2)CC3C(F)(F)F)cc1 (stereo unspecified) was read as Cy5 interf NS3h 0.75 and HCV NS3h FP inactive.
For CC(=O)c1ccc(NC(=NS(=O)(=O)c2ccc(Cl)cc2)c2ccccc2)cc1 the results were Cy5 interf NS3h inactive and HCV NS3h FP inactive.
Screening CCOC(=O)CCc1c(C)nc2cc(-c3cccc(F)c3)[nH]n2c1=O returned Cy5 interf NS3h inactive and HCV NS3h FP inactive.
CCC(=O)Nc1ccc(NC(=O)c2ccc(Br)o2)cc1 was read as Cy5 interf NS3h inactive and HCV NS3h FP inactive.
Screening Cc1ccc(-c2cc3nc(C)c(Cl)c(=O)n3[nH]2)cc1 returned Cy5 interf NS3h 0.77 and HCV NS3h FP inactive.
Screening Cc1cn2c(=O)c3ccccc3nc2nc1Nc1ccccc1C(=O)O returned Cy5 interf NS3h inactive and HCV NS3h FP inactive.
`O=C1/C(=C\c2ccc(I)cc2)SC(=S)N1c1cccc(Cl)c1` gave Cy5 interf NS3h inactive and HCV NS3h FP inactive.
O=C1NC(=O)C(=Cc2ccccc2OCc2ccccc2F)C(=O)N1 was read as Cy5 interf NS3h inactive and HCV NS3h FP inactive.
O=c1[nH]c(=O)n(Cc2ccc(F)cc2)c(O)c1C=C1C=Nc2ccccc21 was read as Cy5 interf NS3h 0.801 and HCV NS3h FP inactive.
Screening COc1ccc(OC)c(NC(=O)CN(c2ccccc2)S(=O)(=O)c2ccccc2[N+](=O)[O-])c1 returned Cy5 interf NS3h 0.75 and HCV NS3h FP inactive.
Screening O=C(/C=C/c1ccc(/C=C/C(=O)c2cccc(N3C(=O)C=CC3=O)c2)cc1)c1cccc(N2C(=O)C=CC2=O)c1 returned Cy5 interf NS3h inactive and HCV NS3h FP inactive.
Cc1ccccc1N1C(=O)/C(=C/c2cc(C)n(-c3cccnc3)c2C)C(=O)NC1=S was read as Cy5 interf NS3h inactive and HCV NS3h FP inactive.
`CCN1C(=O)/C(=C2\SC(=S)N(Cc3ccco3)C2=O)c2ccccc21` gave Cy5 interf NS3h inactive and HCV NS3h FP inactive.
For Cc1ccc(/C=C/C(=O)NC(=S)Nc2ccc(S(N)(=O)=O)cc2)cc1 the results were Cy5 interf NS3h inactive and HCV NS3h FP inactive.
`C=CCOc1ccc(C=C2C(=O)NC(=O)NC2=O)cc1OC` gave Cy5 interf NS3h inactive and HCV NS3h FP inactive.
O=C(N1CCSCC1)C(F)(F)C(F)(F)C(F)(F)C(F)(F)F was read as Cy5 interf NS3h 0.8 and HCV NS3h FP inactive.
Screening CCOc1cc(Br)c(/C=C2\C(=O)NC(=O)N(c3ccc(Cl)cc3)C2=O)cc1OC returned Cy5 interf NS3h inactive and HCV NS3h FP inactive.
Screening O=C(Cc1ccc(Cl)cc1)Nc1ccc(Cl)cn1 returned Cy5 interf NS3h inactive and HCV NS3h FP inactive.
COc1ccc(OC)c(NC(=O)CN(c2cccc([N+](=O)[O-])c2)S(=O)(=O)c2ccccc2)c1 was read as Cy5 interf NS3h 0.67 and HCV NS3h FP inactive.
`COCCOC(=O)c1c(C)oc2ccc(OCc3c(F)cccc3Cl)cc12` gave Cy5 interf NS3h inactive and HCV NS3h FP inactive.
